Sampled rows, rich in hits. Any-hit rate of the full collection: about 2.4%.
D2 ag-1 = human D2 receptor agonism in beta-arrestin assay. P14416. 360,000 compounds, 0.084% hits. DiscoveRx PathHunter D2 beta-arrestin, luminescence, 90 min; 100% = 57 uM dopamine signal. activation, % (test concentration not listed). AID 624465; in the data active = activation above about 40%; inconclusive = between about 15% and that limit
Target sequence (P14416 whole entry, looked up): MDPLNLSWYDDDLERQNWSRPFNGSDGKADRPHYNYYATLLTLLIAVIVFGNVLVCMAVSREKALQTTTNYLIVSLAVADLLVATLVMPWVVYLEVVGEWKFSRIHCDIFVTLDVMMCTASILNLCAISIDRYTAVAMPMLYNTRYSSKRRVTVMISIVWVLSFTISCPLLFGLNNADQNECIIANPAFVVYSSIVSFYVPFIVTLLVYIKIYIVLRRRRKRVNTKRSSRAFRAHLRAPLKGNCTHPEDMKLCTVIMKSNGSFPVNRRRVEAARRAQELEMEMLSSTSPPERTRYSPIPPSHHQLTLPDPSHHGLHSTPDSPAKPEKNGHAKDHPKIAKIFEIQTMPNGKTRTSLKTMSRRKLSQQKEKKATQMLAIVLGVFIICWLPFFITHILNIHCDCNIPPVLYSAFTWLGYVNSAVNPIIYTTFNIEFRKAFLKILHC
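DiscoveRx PathHunter D2 beta-arrestin cells (2,100/well) attached overnight, then compound-stimulated 90 min at 37 C in HBSS/10 mM HEPES/0.1% Tween-20 buffer; beta-galactosidase complementation read by luminescence after 1 h at ambient temperature. Dopamine 57 uM final (EC100) as control.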
D2 PAM-1 = positive allosteric modulators of human D2 dopamine receptor; AID 485347; HEK293 T-REx D2, calcium flux, EC20 dopamine potentiation; 340,000 compounds, 0.34% hits; potentiation, % at 10 µM;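 active = potentiation over 3 SD above the plate norm, cut at about 30% in these data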; note: 0% is about no effect
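Primary screen. Calcium kinetics in induced HEK293 T-REx D2 cells: compound pre-addition 180 s, EC20 dopamine, 180 s more.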
D2 PAM-2 = positive allosteric modulators of human D2 dopamine receptor | DiscoveRx D2 beta-arrestin cells, luminescence, 90 min; 100% = 57 uM dopamine signal | potentiation, % (test concentration not listed) | 360,000 compounds, 0.23% hits; in the data active = potentiation above about 50%; inconclusive = mostly about 30% to 49%
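D2 cells co-treated with compound plus 50 nM dopamine (EC20) for 90 min at 37 deg C to detect potentiation. Beta-arrestin recruitment was read as enzyme-fragment luminescence after 1 h at ambient temperature. Full response was set by 57 uM dopamine.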
D2 antag = antagonizes the human D2 dopamine receptor; P14416; HEK293 TREx D2 cells, calcium flux, dopamine EC80; inhibition, % at 10 µM; 340,000 compounds, 2% hits; in the data active = inhibition above about 30%; inactive = below that, where a call was filed; note: 0% is about no effect
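Inhibition of EC80 dopamine-driven calcium flux, recorded kinetically, defines activity here; cells are a tetracycline-induced HEK293 T-REx line expressing force-coupled D2.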
D2 ag-2 = activates the human D2 dopamine receptor; HEK293 T-REx D2 cells, calcium flux agonist mode; activation, % at 2 µM; 340,000 compounds, 0.53% hits; AID 485358;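 active = activation over 3 SD above normal in the single-dose calcium agonist read, cut at about 30% in these data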; note: 0% is about no effect
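Calcium-flux readout, 1 cycle/sec over 180 s following compound pin transfer, in inducible HEK293 Trex D2 cells (force-coupled); dopamine controls included. Positive calcium responses during this window marked compounds as potential agonists.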
* = called active by the depositor.

For CC(C)CNC(=S)NC1CC2CCC(C1)N2Cc1ccccc1 (stereo unspecified) the results were D2 ag-1 -1, D2 PAM-1 -16, D2 PAM-2 -23, D2 antag 90* and D2 ag-2 1.
For OC(COc1ccccc1CNCc1cccnc1)CN1CCc2ccccc2C1 (stereo unspecified) the results were D2 ag-1 -3, D2 PAM-1 -1, D2 PAM-2 -9, D2 antag -12 and D2 ag-2 0.
`CCC(=O)N1CCc2cc(S(=O)(=O)CCC(=O)Nc3ccc(Cl)c(C(F)(F)F)c3)ccc21` gave D2 PAM-1 28 and D2 ag-2 0.
CS(=O)(=O)c1nc(-c2cccs2)cc(C(F)(F)F)n1 was read as D2 PAM-1 1, D2 antag 9 and D2 ag-2 2.
`CCCCOc1ccc(CN2CCCCC2)cc1` gave D2 ag-1 -3, D2 PAM-1 -10, D2 PAM-2 -17, D2 antag 52* and D2 ag-2 0.
COc1ccc(Cl)c2sc(NC(=O)c3ccc(S(=O)(=O)N4CCOCC4)cc3)nc12 was read as D2 PAM-1 8 and D2 ag-2 2.
CN(Cc1ccccc1)C(=O)CCN1C(=O)c2cccc([N+](=O)[O-])c2C1=O was read as D2 ag-1 3 and D2 PAM-2 -4.
Cc1ccccc1-c1noc(-c2ccc(O)cc2)n1 was read as D2 ag-1 3, D2 PAM-1 -9, D2 PAM-2 13, D2 antag 46* and D2 ag-2 0.
For COc1ccc(CN2CCCC(N3CCN(c4cccc(Cl)c4)CC3)C2)cc1OC (stereo unspecified) the results were D2 ag-1 -2, D2 PAM-1 -17, D2 PAM-2 -42, D2 antag 26 and D2 ag-2 38*.
`O=C(CN1C(=O)COc2ccccc21)NCCCN1CCc2ccccc2C1` gave D2 ag-1 -1, D2 PAM-1 -30, D2 PAM-2 -24, D2 antag 58* and D2 ag-2 -1.
For O=C(Cc1ccc(Cl)cc1)NNC(=S)NC(=O)c1cccnc1 the results were D2 ag-1 3, D2 PAM-1 3, D2 PAM-2 -7, D2 antag 40* and D2 ag-2 1.
For CN(C)CCCNC(=O)N1c2ccccc2C=Cc2ccccc21 the results were D2 ag-1 -5, D2 PAM-1 6, D2 PAM-2 -16, D2 antag 33* and D2 ag-2 1.
Cc1ccc(S(=O)(=O)N(C)C)cc1NC(=S)NC12CC3CC(CC(C3)C1)C2 was read as D2 ag-1 -3, D2 PAM-1 -24, D2 PAM-2 -8, D2 antag 78* and D2 ag-2 0.
`COc1ccc(-n2nc([N+](=O)[O-])c(=NCCc3cccc(C)c3)n2O)cc1` gave D2 ag-1 8, D2 PAM-1 -5, D2 PAM-2 65*, D2 antag 6 and D2 ag-2 0.
Screening Cc1ccc(S(=O)(=O)NCC(c2ccc(N(C)C)cc2)N2CCc3ccccc32)cc1C (stereo unspecified) returned D2 PAM-1 -1 and D2 ag-2 1.
`CCCCCCN(C(=O)CCCCCN1C(=O)NC(c2ccc(-c3ccccc3)cc2)C(C(=O)OCc2ccccc2)=C1C)C(C(=O)NCCCC)c1ccccn1` (stereo unspecified) gave D2 PAM-1 -10, D2 antag 31* and D2 ag-2 1.
For O=C(CSc1ccccn1)Nc1nonc1[N+](=O)[O-] the results were D2 ag-1 63*, D2 PAM-1 7, D2 PAM-2 -8, D2 antag -15 and D2 ag-2 2.
`CCOC(=O)C1CCCN(S(=O)(=O)c2ccc(C)cc2)C1` (stereo unspecified) gave D2 ag-1 -1, D2 PAM-1 3, D2 PAM-2 0, D2 antag -14 and D2 ag-2 1.
Screening Cc1cccc(CCNc2ncnc3onc(-c4ccc(Cl)cc4)c23)c1 returned D2 PAM-1 -9 and D2 ag-2 1.
For CCC(C)c1ccccc1OCCOCCN1CCCC1 (stereo unspecified) the results were D2 ag-1 1, D2 PAM-1 -17, D2 PAM-2 -27, D2 antag 54* and D2 ag-2 -2.
For CC(Cc1ccccc1)C(=O)NCc1ccncc1 (stereo unspecified) the results were D2 ag-1 -1, D2 PAM-1 2, D2 PAM-2 -19, D2 antag -25 and D2 ag-2 1.
`O=C(NC1CC2CCCC(C1)N2Cc1ccccc1)c1cccc(Cl)c1` (stereo unspecified) gave D2 ag-1 0, D2 PAM-1 -38, D2 PAM-2 -16, D2 antag 90* and D2 ag-2 -1.
For CCN(C(=O)COC(=O)c1cc(=O)[nH]c2ccccc12)c1c(N)n(Cc2ccccc2)c(=O)[nH]c1=O the results were D2 ag-1 -4 and D2 PAM-2 -4.
Screening Cc1cc(NC(=O)CN2CC(C)OC(C)C2)n(-c2nc3ccccc3s2)n1 (stereo unspecified) returned D2 ag-1 -2, D2 PAM-1 9, D2 PAM-2 -13, D2 antag 34* and D2 ag-2 0.
`O=C(NCCN1CCCC1)c1ccc2c(c1)N(Cc1ccc(F)cc1)C(=O)c1ccccc1S2=O` (stereo unspecified) gave D2 ag-1 -1, D2 PAM-1 8, D2 PAM-2 -8, D2 antag -5 and D2 ag-2 1.
CC1CCN(CCCNC(=O)c2cc(Sc3ccc(F)cc3)nc3ccccc23)CC1 was read as D2 ag-2 -1.
`CCOc1ccccc1NC(=O)CN1CCc2ccccc2C1` gave D2 ag-1 4, D2 PAM-1 -7, D2 PAM-2 -6, D2 antag 0 and D2 ag-2 3.
Screening O=C(NCCCN1CCN(c2ccc(F)cc2)CC1)C1CCCN(c2ncnc3c2nc2n3CCCCC2)C1 (stereo unspecified) returned D2 ag-1 -1, D2 PAM-1 -5, D2 PAM-2 -17, D2 antag 26 and D2 ag-2 0.
For O=C(Nc1ccc(F)cc1C(F)(F)F)C1CCN(c2ncccn2)CC1 the results were D2 ag-2 0.
For COc1ccc(NC(=O)CSC2=Nc3ccccc3C3=NC(CCC(=O)NCc4ccco4)C(=O)N23)cc1 (stereo unspecified) the results were D2 PAM-1 0 and D2 ag-2 0.
Screening CCC1CCCCN1C(=O)c1nn(-c2ccc(C)cc2)c(=O)c2c1c1ccccc1n2C (stereo unspecified) returned D2 PAM-1 23 and D2 ag-2 -1.
Cc1ccc(-n2nc(CO)c(C(=O)NCc3cccnc3)n2)cc1C was read as D2 PAM-1 -2 and D2 ag-2 -1.
